# Experimental data from PubChem BioAssay (NCATS).
# Active and inactive are the calls of the source. Entries that show only a call come without a potency. Calls follow the shape of the dose curve; as a rule, active = well fitted inhibition curve with a large enough effect; inconclusive = small, poorly fitted or top-dose-only effect; inactive = no such curve, though single readings can be large or run the other way.
# Target: Pyruvate kinase (Leishmania mexicana) (UniProt Q27686)
# Experiment: qHTS Validation Assay for Inhibitors of Leishmania Mexicana Pyruvate Kinase (AID 945)
# Conditions: purified L. mexicana pyruvate kinase, enzyme activity, E451W mutant enzyme; series mostly up to 57.5 µM
# In short: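 qHTS eight-point titrations against 0.2 nM LmPYK (E451W) in imidazole buffer pH 7.2 with 0.5 mM PEP, 0.1 mM ADP; 1 h, room temperature. Readout: PKLight luminescence, normalized to neutral DMSO wells.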
# Sequence of Pyruvate kinase (Leishmania mexicana) (Q27686 2-499 E452W): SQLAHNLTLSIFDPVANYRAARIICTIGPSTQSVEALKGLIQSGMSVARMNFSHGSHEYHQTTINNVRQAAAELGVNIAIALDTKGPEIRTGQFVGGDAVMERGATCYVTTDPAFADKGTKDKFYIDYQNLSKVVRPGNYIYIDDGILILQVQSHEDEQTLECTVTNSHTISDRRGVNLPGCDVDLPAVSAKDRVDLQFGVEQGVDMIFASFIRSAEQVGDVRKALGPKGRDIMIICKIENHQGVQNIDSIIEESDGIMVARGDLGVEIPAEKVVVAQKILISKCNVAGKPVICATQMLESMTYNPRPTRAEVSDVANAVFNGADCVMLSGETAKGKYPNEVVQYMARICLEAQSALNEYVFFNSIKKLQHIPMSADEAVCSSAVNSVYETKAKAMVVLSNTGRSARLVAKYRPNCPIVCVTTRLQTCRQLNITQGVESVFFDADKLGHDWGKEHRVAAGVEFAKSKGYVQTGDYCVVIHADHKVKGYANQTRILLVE
row,Compound,Potency
1,COc1cc(OC)c(/C=C2/C(=O)Nc3ccccc32)c(OC)c1,inactive
2,O=c1[nH]c2cc(Cl)c(Cl)cc2[nH]c1=O,inactive
3,COC1=C(OC)C(=O)c2ccccc2C1=O,inactive
4,Clc1ccc(N2CCN(Cc3c[nH]c4ncccc34)CC2)cc1,inactive
5,NCCCS(=O)(=O)O,inactive
6,Ic1ccc(N2CCN(Cc3c[nH]c4ncccc34)CC2)cc1,inactive
7,NCCCCCCCCCCN,inactive
8,CN(C)c1nc(N)c(C(=O)N=C(N)N)nc1Cl,inactive
9,CN(C)C(N)=NCCC[C@H](N)C(=O)O,inactive
10,CN1[C@@H]2CC[C@H]1CC(OC(c1ccccc1)c1ccccc1)C2 (stereo partly drawn),inactive
11,NCCNC(=O)c1ncsc1-c1cccc(F)c1,inactive
12,CC1(C)CCC=[N+]1[O-],inactive
13,NO,inactive
14,CN1CCc2ccccc2Cc2[nH]c3ccccc3c2CC1,inactive
15,CCN1/C(=C/C(C)=O)Sc2ccc(OC)cc21,inactive
16,c1ccc(-c2ccccn2)nc1,inactive
17,N[C@@H](CC(=O)O)C(=O)O,inactive
18,CCCCCCCC/C=C\CCCCCCCC(=O)NCCO,inactive
19,O=S(=O)(c1cccc2c(I)cccc12)N1CCCNCC1,inactive
20,C[N+]1(C)CCC(OC(=O)C(c2ccccc2)c2ccccc2)CC1,inactive
21,CC(=O)SCC[N+](C)(C)C,inactive
22,O=c1[nH]c2cc(C(F)(F)F)ccc2n1-c1cc(C(F)(F)F)ccc1O,inactive
23,C[N+](C)(CCCCCC[N+](C)(C)CCCN1C(=O)c2cccc3cccc(c23)C1=O)CCCN1C(=O)c2cccc3cccc(c23)C1=O,inactive
